Several values for one entry are separate records, joined by “and”; a condition that tells them apart may be missing. Identical values can stand only once. Inconclusive results are not listed. A structure can be active in one record and inactive in another. Activity calls are given as the source filed them. The calls were made as follows: active = hit-call score of the fitted dose curve at least 0.9, where 1 is the maximum; inconclusive = response in the unintended direction; inactive = score below 0.9.

For twelve compounds, outcome and AC50 results are on record in PubChem BioAssay (EPA / NIEHS).

The target of assay [1] is human Janus Kinase 2 (Jak2), JAK2 (gene 3717) (UniProt O60674). Briefly: NVS_ENZ_hJak2: NovaScreen (NVS) Enzymatic Assay for human Janus Kinase 2 (Jak2) (AID 2283169). An outline of the steps: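 Single-point duplicate screen at 25 uM, with hits run in concentration series to a 50 uM top dose. Substrate-product separation by mobility shift with fluorescence detection, 1 h post-dosing; DMSO baseline.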

The target in assay [2] is human Mitogen-Activated Protein Kinase 1 (MAPK 1), MAPK1 (gene 5594) (UniProt P28482). Briefly: NVS_ENZ_hMAPK1: NovaScreen (NVS) Enzymatic Assay for human Mitogen-Activated Protein Kinase 1 (MAPK 1) (AID 2283175). An outline of the steps:
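Cell-free recombinant human MAPK1 enzymatic assay, fluorescence/electrophoretic mobility shift read at 1 h; loss of signal vs DMSO. Primary screen in duplicate at 25 uM; actives (e.g. ≥30% inhibition) run as concentration-response up to 50 uM.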

The target of assay [3] is Mitogen-activated protein kinase 3 (Homo sapiens) (UniProt P27361). Nature of the assay: NVS_ENZ_hMAPK3: NovaScreen (NVS) Enzymatic Assay for human Mitogen-Activated Protein Kinase 3 (MAPK 3) (AID 2283177). A digest of the protocol:
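Chemicals were first tested in duplicate at 25 uM, with hits re-run as concentration series (max 50 uM). Recombinant enzyme activity, measured 1 h post-dose in a cell-free format, was read by fluorescence/mobility shift relative to DMSO.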

Assay [4] concerns the target human Matrix Metalloproteinase-7 (MMP7), MMP7 (gene 4316) (UniProt P09237). Briefly: NVS_ENZ_hMMP7: NovaScreen (NVS) Enzymatic Assay for human Matrix Metalloproteinase-7 (MMP7) (AID 2283183). A digest of the protocol:
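Compounds first tested at 25 uM in duplicate, then at up to 50 uM in concentration series if active. Protease activity measured by fluorescence intensity 1 h after dosing, with fitting relative to DMSO.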

Assay [5] concerns the target human Matrix Metalloproteinase-2 (MMP2), MMP2 (gene 4313) (UniProt P08253). Briefly: NVS_ENZ_hMMP2: NovaScreen (NVS) Enzymatic Assay for human Matrix Metalloproteinase-2 (MMP2) (AID 2283184). A digest of the protocol: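 Compounds first screened in duplicate at a single 25 uM, with actives followed up in concentration series. Recombinant human MMP2 cleaves a fluorogenic substrate; fluorescence taken at 1 h, inhibition fitted relative to DMSO.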

The target in assay [6] is human p21 Activated Kinase 4 (PAK4), PAK4 (gene 10298) (UniProt O96013). Nature of the assay: NVS_ENZ_hPAK4: NovaScreen (NVS) Enzymatic Assay for human p21 Activated Kinase 4 (PAK4) (AID 2283189). A digest of the protocol:
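Extracted PAK4 enzyme activity read by fluorescence with mobility-shift separation 1 h after chemical addition. Duplicate single-concentration screen at 25 uM, DMSO as negative control.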

For assay [7], the target named is human Matrix Metalloproteinase-9 (MMP9), MMP9 (gene 4318) (UniProt P14780). Nature of the assay: NVS_ENZ_hMMP9: NovaScreen (NVS) Enzymatic Assay for human Matrix Metalloproteinase-9 (MMP9) (AID 2283190).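 Also: cell-free recombinant MMP9 protease activity read by fluorescent substrate signal; active means inhibition seen as loss of fluorescence signal versus DMSO.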 An outline of the steps: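 Inhibition was scored as loss of fluorescence signal against DMSO controls. The recombinant protease was exposed to chemicals for 1 hour before reading; initial testing used 25 uM in duplicate.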

Assay [8] concerns the target human Phosphodiesterase 5 (PDE5), PDE5A (gene 8654) (UniProt O76074). Briefly: NVS_ENZ_hPDE5: NovaScreen (NVS) Enzymatic Assay for human Phosphodiesterase 5 (PDE5) (AID 2283194). An outline of the steps:
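Screening began in duplicate at 25 uM, with actives taken into concentration-response. Enzyme activity of recombinant PDE5 toward its substrate was measured at 1 h by fluorescence mobility-shift detection, relative to DMSO controls.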

Assay [9] has as its target human Phosphodiesterase 4A1 (PDE4A1), PDE4A (gene 5141) (UniProt P27815). Nature of the assay: NVS_ENZ_hPDE4A1: NovaScreen (NVS) Enzymatic Assay for human Phosphodiesterase 4A1 (PDE4A1) (AID 2283191). An outline of the steps:
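Fluorescent substrate turnover by recombinant PDE4A1 read after 1 h by mobility-shift separation. Primary duplicate screen at 25 uM; hits retested in concentration series with a 50 uM maximum, relative to DMSO.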

Assay [10] deals with human Phosphodiesterase 10 (PDE10), PDE10A (gene 10846) (UniProt Q9Y233). Briefly: NVS_ENZ_hPDE10: NovaScreen (NVS) Enzymatic Assay for human Phosphodiesterase 10 (PDE10) (AID 2283195). An outline of the steps:
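Readout is fluorescence intensity following electrophoretic mobility-shift separation, 1 h after dosing of isolated PDE10A protein. Hits meeting a preset threshold at 25 uM went to concentration series (max 50 uM), analysed relative to DMSO.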

For assay [11], the target named is human Insulin Receptor (InsR), INSR (gene 3643) (UniProt P06213). Briefly: NVS_ENZ_hInsR: NovaScreen (NVS) Enzymatic Assay for human Insulin Receptor (InsR) (AID 2283168). An outline of the steps: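 Cell-free enzyme assay read 1 h post-dose by fluorescence after substrate/product mobility-shift separation. Duplicate 25 uM primary screen, then singleton concentration-response up to 50 uM for compounds passing threshold; loss of signal vs DMSO.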

Assay [12] has as its target human NIMA (Never In Mitosis Gene A)-Related Kinase 2 (NEK2), NEK2 (gene 4751) (UniProt P51955). Briefly: NVS_ENZ_hNEK2: NovaScreen (NVS) Enzymatic Assay for human NIMA (Never In Mitosis Gene A)-Related Kinase 2 (NEK2) (AID 2283188). An outline of the steps: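 Compounds were first screened in duplicate at 25 uM, with actives followed up in concentration series. Recombinant NEK2 activity, cell-free, was read 1 h after dosing by fluorescence intensity after mobility-shift separation. Signal loss was scored against DMSO.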

In assay [13] the target is human MAP Kinase-Activated Protein Kinase 2 (MAPKAPK2), MAPKAPK2 (gene 9261) (UniProt P49137). Nature of the assay: NVS_ENZ_hMAPKAPK2: NovaScreen (NVS) Enzymatic Assay for human MAP Kinase-Activated Protein Kinase 2 (MAPKAPK2) (AID 2283178). An outline of the steps:
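Chemicals screened in duplicate at 25 uM, then to 50 uM top concentration in concentration-response, against recombinant human MAPKAPK2; substrate conversion read 1 hr post-dosing by fluorescence after electrophoretic mobility-shift separation, loss-of-signal relative to DMSO.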

The target of assay [14] is human MET Proto-Oncogene, Receptor Tyrosine Kinase (MET), MET (gene 4233) (UniProt P08581). Briefly: NVS_ENZ_hMet: NovaScreen (NVS) Enzymatic Assay for human MET Proto-Oncogene, Receptor Tyrosine Kinase (MET) (AID 2283180). A digest of the protocol:
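Hits from a 25 uM duplicate screen were retested in concentration series up to 50 uM. Enzyme activity was measured by fluorescence after electrophoretic separation of product from substrate, 1 h after compound addition, relative to DMSO.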

Assay [15] deals with Collagenase 3 (Homo sapiens) (UniProt P45452). Briefly: NVS_ENZ_hMMP13: NovaScreen (NVS) Enzymatic Assay for human Matrix Metalloproteinase-13 (MMP13) (AID 2283182). An outline of the steps:
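Recombinant MMP13 cleaving fluorescent substrate, cell-free, measured 1 h after dosing. Primary duplicate screen at 25 uM; actives tested in concentration-response up to 50 uM; loss of signal relative to DMSO.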

Assay [16] concerns the target human Matrix Metalloproteinase-3 (MMP3), MMP3 (gene 4314) (UniProt P08254). Briefly: NVS_ENZ_hMMP3: NovaScreen (NVS) Enzymatic Assay for human Matrix Metalloproteinase-3 (MMP3) (AID 2283185). A digest of the protocol: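 Fluorescent substrate turnover by recombinant MMP3 read after 1 h, signal loss scored against DMSO. Compounds first run in duplicate at 25 uM single dose, then actives confirmed by concentration series.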

Assay [17] deals with human Mitogen- and Stress-activated Protein Kinase-1 (Msk1), RPS6KA5 (gene 9252) (UniProt O75582). Nature of the assay: NVS_ENZ_hMsk1: NovaScreen (NVS) Enzymatic Assay for human Mitogen- and Stress-activated Protein Kinase-1 (Msk1) (AID 2283187). A digest of the protocol:
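Chemicals first run in duplicate at 25 uM, with actives followed up in singleton concentration series to 50 uM maximum. Enzyme activity came from substrate/product mobility-shift separation with fluorescence detection after 1 h incubation of the recombinant protein.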

In assay [18] the target is cAMP-dependent protein kinase catalytic subunit alpha (Homo sapiens) (UniProt P17612). Briefly: NVS_ENZ_hPKA: NovaScreen (NVS) Enzymatic Assay for human Protein Kinase A (PKA) (AID 2283192). An outline of the steps: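 Cell-free kinase activity read by fluorescence after mobility-shift separation of substrate and product, 1 h post-dosing. Single-concentration duplicate screen (25 uM) preceded singleton concentration series (top 50 uM); loss of signal versus DMSO.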

Assay [19] addresses human Phosphoinositide 3-kinase alpha (PI3Ka), PIK3CA (gene 5290) (UniProt P42336). Nature of the assay: NVS_ENZ_hPI3Ka: NovaScreen (NVS) Enzymatic Assay for human Phosphoinositide 3-kinase alpha (PI3Ka) (AID 2283196). A digest of the protocol:
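Chemicals were first screened at 25 uM in duplicate, then hits were run as concentration series up to 50 uM. Enzyme activity was measured by fluorescence after mobility-shift separation, with loss of signal relative to DMSO taken as activity.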

The target of assay [20] is human Matrix Metalloproteinase-1 (MMP1), MMP1 (gene 4312) (UniProt P03956). Briefly: NVS_ENZ_hMMP1: NovaScreen (NVS) Enzymatic Assay for human Matrix Metalloproteinase-1 (MMP1) (AID 2283181). A digest of the protocol: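 Cell-free fluorescent substrate assay of human MMP1, read after 1 h. A single 25 uM duplicate screen was followed by concentration series to a maximum of 50 uM for actives meeting threshold; inhibition analysed against DMSO baseline.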

human Phosphodiesterase 4A1 (PDE4A1), PDE4A (gene 5141), sequence (P27815 whole entry, looked up): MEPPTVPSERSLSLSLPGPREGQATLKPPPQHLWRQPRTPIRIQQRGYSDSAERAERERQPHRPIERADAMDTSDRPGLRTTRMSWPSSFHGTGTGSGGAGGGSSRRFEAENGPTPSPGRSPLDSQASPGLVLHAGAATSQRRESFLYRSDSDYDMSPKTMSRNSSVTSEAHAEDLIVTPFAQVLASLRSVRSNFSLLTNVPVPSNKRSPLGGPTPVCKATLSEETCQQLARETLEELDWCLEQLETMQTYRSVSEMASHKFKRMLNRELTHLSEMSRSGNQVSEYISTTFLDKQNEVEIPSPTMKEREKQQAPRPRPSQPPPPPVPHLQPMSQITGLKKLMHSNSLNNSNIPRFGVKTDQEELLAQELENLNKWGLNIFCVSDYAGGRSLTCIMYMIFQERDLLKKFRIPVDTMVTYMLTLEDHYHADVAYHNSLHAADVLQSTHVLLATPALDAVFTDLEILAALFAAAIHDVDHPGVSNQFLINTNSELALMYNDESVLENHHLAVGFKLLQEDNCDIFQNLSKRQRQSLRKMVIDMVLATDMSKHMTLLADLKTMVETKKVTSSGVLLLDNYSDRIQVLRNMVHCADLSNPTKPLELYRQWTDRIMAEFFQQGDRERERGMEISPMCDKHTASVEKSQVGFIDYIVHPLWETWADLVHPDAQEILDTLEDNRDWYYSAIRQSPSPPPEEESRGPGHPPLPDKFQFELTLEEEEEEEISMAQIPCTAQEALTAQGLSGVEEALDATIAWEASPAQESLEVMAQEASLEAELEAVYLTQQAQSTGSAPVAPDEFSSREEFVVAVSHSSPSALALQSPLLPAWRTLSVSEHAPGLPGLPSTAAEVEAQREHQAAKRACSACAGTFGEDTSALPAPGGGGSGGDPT
human Janus Kinase 2 (Jak2), JAK2 (gene 3717), sequence (O60674 whole entry, looked up): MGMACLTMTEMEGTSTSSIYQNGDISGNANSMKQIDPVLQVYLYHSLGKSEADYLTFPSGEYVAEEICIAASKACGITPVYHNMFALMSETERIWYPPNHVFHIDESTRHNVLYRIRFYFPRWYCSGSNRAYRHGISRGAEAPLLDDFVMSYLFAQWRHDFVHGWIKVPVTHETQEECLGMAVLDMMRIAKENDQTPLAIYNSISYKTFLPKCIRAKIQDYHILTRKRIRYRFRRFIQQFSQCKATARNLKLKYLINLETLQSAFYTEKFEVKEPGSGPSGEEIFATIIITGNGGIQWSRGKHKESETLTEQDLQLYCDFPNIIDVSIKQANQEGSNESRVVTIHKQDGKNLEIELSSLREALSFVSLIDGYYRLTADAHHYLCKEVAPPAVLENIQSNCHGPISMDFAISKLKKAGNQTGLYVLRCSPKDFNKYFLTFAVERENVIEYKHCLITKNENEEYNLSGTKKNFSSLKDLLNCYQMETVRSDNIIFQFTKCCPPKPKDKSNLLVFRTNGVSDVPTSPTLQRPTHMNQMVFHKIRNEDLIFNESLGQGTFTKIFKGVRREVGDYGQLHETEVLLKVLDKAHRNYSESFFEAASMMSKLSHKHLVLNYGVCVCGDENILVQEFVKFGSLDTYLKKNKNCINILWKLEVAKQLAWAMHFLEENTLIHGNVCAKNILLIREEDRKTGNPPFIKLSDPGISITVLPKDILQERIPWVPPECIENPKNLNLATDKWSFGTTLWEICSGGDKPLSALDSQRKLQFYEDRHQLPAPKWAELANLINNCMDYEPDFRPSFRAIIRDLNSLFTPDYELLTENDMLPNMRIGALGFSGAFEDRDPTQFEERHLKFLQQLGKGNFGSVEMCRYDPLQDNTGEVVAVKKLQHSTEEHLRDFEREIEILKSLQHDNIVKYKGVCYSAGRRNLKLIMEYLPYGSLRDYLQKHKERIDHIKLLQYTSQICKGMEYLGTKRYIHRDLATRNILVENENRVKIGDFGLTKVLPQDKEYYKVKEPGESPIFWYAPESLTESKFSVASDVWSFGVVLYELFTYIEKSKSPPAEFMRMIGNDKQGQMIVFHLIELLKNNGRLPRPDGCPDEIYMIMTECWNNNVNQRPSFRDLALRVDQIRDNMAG
human Phosphoinositide 3-kinase alpha (PI3Ka), PIK3CA (gene 5290), sequence (P42336 whole entry, looked up): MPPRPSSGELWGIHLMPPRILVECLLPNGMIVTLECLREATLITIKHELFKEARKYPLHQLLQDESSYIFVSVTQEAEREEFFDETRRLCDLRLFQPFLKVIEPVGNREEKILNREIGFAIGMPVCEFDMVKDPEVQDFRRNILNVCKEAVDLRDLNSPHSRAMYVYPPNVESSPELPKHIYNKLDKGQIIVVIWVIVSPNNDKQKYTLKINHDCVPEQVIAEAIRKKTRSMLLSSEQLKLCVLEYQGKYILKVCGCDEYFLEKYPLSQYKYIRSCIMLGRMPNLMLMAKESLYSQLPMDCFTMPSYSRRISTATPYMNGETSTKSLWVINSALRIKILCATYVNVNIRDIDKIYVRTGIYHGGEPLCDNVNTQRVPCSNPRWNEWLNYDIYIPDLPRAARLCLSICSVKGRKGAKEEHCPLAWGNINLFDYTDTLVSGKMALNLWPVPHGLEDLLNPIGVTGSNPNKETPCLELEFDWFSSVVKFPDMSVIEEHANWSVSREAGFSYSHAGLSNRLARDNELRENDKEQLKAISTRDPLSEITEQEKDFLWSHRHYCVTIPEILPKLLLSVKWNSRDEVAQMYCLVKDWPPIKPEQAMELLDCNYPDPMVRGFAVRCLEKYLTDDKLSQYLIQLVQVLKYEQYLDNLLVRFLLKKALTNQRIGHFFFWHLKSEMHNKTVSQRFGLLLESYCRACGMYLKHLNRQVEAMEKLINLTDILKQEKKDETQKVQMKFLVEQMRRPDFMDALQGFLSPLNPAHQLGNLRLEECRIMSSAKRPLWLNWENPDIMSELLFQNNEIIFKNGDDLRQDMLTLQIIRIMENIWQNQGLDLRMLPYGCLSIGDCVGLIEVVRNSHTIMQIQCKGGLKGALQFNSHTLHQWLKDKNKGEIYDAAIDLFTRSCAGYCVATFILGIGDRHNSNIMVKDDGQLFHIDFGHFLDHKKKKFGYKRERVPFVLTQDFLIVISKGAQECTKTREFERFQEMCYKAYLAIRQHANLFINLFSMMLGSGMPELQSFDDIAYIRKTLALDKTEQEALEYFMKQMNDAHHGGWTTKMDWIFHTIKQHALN
human Mitogen-Activated Protein Kinase 1 (MAPK 1), MAPK1 (gene 5594), sequence (P28482 whole entry, looked up): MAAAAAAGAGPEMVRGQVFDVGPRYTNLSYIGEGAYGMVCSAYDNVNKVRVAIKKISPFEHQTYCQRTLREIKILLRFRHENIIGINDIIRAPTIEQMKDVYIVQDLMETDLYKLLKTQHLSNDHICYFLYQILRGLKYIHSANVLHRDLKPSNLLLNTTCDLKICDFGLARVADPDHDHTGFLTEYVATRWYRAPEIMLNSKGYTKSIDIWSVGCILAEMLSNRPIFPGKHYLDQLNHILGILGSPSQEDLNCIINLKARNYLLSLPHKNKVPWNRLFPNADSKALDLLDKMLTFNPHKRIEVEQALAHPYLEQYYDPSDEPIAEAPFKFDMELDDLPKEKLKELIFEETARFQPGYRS
human Matrix Metalloproteinase-7 (MMP7), MMP7 (gene 4316), sequence (P09237 whole entry, looked up): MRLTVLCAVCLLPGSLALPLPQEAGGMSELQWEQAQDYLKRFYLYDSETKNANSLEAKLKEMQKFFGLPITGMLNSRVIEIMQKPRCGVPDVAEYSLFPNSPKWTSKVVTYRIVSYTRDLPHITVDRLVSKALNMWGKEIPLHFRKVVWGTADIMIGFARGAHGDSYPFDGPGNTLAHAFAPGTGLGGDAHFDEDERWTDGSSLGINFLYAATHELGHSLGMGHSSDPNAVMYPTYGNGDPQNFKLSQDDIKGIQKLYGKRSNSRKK
human Matrix Metalloproteinase-2 (MMP2), MMP2 (gene 4313), sequence (P08253 whole entry, looked up): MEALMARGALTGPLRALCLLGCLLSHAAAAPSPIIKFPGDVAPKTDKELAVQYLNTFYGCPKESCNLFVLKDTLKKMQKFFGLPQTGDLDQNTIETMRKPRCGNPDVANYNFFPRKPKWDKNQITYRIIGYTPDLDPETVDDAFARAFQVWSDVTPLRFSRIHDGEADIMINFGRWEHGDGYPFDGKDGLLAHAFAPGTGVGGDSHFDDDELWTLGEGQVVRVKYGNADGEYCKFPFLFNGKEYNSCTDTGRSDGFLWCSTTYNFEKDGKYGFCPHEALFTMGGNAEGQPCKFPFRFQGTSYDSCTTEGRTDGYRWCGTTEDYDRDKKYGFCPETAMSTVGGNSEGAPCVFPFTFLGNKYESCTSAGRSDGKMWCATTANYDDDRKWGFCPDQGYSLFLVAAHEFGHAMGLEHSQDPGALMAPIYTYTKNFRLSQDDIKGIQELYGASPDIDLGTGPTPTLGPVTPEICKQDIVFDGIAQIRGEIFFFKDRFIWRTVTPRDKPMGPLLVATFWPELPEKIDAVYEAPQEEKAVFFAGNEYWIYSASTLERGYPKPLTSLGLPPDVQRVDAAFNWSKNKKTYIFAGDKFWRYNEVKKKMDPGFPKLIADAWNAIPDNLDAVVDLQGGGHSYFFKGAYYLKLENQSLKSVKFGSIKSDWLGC
human Matrix Metalloproteinase-3 (MMP3), MMP3 (gene 4314), sequence (P08254 whole entry, looked up): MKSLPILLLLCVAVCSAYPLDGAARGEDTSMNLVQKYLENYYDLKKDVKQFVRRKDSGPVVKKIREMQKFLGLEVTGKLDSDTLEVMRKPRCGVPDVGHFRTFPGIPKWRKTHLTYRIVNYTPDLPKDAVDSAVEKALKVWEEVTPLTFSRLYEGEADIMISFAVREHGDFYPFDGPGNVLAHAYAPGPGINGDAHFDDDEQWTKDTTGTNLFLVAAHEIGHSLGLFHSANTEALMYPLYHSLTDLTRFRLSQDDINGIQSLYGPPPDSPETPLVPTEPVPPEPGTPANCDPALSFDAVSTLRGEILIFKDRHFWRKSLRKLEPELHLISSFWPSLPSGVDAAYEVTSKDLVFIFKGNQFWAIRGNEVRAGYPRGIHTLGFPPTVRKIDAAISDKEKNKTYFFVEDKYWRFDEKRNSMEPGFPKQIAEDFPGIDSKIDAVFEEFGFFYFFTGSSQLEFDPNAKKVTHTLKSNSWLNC

`Oc1cc(Cl)ccc1Oc1ccc(Cl)cc1Cl`: the outcome in assay [1], in assay [2], in assay [3], in assay [4], in assay [5] and in assay [6] was inactive. Further, the compound was classed as inactive in [7] and in assay [8]. The concentration at half-maximal activity (AC50) in [4] is 13 µM (active).

As for `Cc1[nH]c(=O)n(C(C)(C)C)c(=O)c1Cl`, in assay [8], the half-maximal activity concentration (AC50) was 9.17 µM (active).

Take `CC(C)(C)C(O)C(Oc1ccc(Cl)cc1)n1cncn1` (configuration not stated): the compound was called inactive in assay [1], in assay [9], in [8] and in assay [10].

Take `COC(=O)c1ccccc1CS(=O)(=O)NC(=O)Nc1nc(OC)cc(OC)n1`: the call in assay [11] and in [1] was inactive.

On to `CC1(C)C(C=C(Cl)Cl)C1C(=O)OC(C#N)c1ccc(F)c(Oc2ccccc2)c1` (configuration not stated), for which the compound was called inactive in assay [12].

In the case of `O=S(=O)(O)C(F)(F)C(F)(F)C(F)(F)C(F)(F)C(F)(F)C(F)(F)C(F)(F)C(F)(F)F`, the concentration at half-maximal activity (AC50) is 11.7 µM (active) in assay [11]; 34.9 µM (active) and 41 µM (active) in assay [2]; 32.7 µM (active) in [3]; 36.1 µM (active) and 40.4 µM (active) in assay [14]; 7.53 µM (active) and 43 µM (active) in assay [15]; 1.73 µM (active) in [4]. In addition, the AC50 in assay [16] was 22.6 µM (active) [middle of 4 runs]; in assay [17], 24.1 µM (active); in assay [6] it was 25 µM (active); in assay [9] it was 5.35 µM (active); in assay [18], 36.3 µM (active) and 47.7 µM (active); in assay [8], 25 µM (active) and 21.9 µM (active). Further, the AC50 in assay [19] was 6.79 µM (active) and 4.5 µM (active) and 8.3 µM (active). Further, the call in [13], in assay [5], in [7] and in [10] was inactive.

For the compound `Cc1cc(C)nc(NC(=O)NS(=O)(=O)c2ccccc2C(=O)OC2COC2)n1`, the half-maximal activity concentration (AC50) in [13] is 18.6 µM (active).

In the case of `O=C(Nc1ccccc1)Nc1cnns1`, the compound was called inactive in assay [15].

Take `COc1nn(CSP(=S)(OC)OC)c(=O)s1`: the AC50 in assay [9] was 9.55 µM (active).

For `CC(C)(C)C(O)/C(=C\c1ccc(Cl)cc1Cl)n1cncn1` (configuration not stated), the compound was called inactive in [2].

As to `CCN(CC)C(=O)SCc1ccc(Cl)cc1`, the result in assay [19] was inactive.

Regarding `CCCN(CCOc1c(Cl)cc(Cl)cc1Cl)C(=O)n1ccnc1`, the AC50 in [20] was 13 µM (active); in assay [9], 7.79 µM (active); in assay [8], 9.58 µM (active).

A word on the AC50: it is the concentration giving half of the maximal activity seen.
